# Compound activity (PubChem)
# Sampled rows, rich in hits. Any-hit rate of the full collection: about 6.9%.
# L3MBTL1 block – qHTS Assay for the Inhibitors of L3MBTL1 | Potency, µM (highest dose often 57.1 µM), without a hit: at the top dose activity, negative = inhibition, most hits filed as inhibitors | AlphaScreen L3MBTL1–H3K9me1 peptide binding | 230,000 tested, 0.66% active; also: % is scaled to controls: 0 for no effect and ±100 for the full control effect; nearly all actives have a fitted effect of over 60% in size
#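 L3MBTL1 50 nM + b-AHA-H3(1-15)K9me1 75 nM, 30 min RT; compound added, 30 min RT; streptavidin donor/Ni-chelate acceptor beads 10 ug/mL each final, 30 min RT dark; AlphaScreen read.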
# HP1b chromo inh – HTS for Inhibitors of HP1-beta Chromodomain Interactions with Methylated Histone Tails | 390,000 tested, 0.56% active | Potency, µM (highest dose often 114 µM), for the others: at the top dose activity change, negative = inhibition, most hits filed as inhibitors | AlphaScreen HP1-beta / biotin-H3K9me3 peptide binding | Chromobox protein homolog 1 (Homo sapiens), P83916; also: nearly all actives have a fitted effect of over 70% in size
#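 Compound inhibition of the preformed complex between 50 nM HP1-beta and 50 nM biotinylated H3K9me3 peptide was read by AlphaScreen. Buffer was PBS pH 7.4 with 0.01% Tween-20. Incubations ran 30 min at room temperature, with 10 ug/mL donor/acceptor beads.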
# VDR inh – Inhibitors of the vitamin D receptor (VDR): qHTS; Potency, µM, inactives show max response, negative = inhibition, actives largely listed as inhibitors; Vitamin D3 receptor (Homo sapiens), P11473; VDR-SRC2-3 peptide fluorescence polarization, 2 h; 400,000 tested, 0.93% active; also: % is scaled to controls: 0 for no effect and ±100 for the full control effect
#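 The screen uses fluorescence polarization to detect compounds that interfere with recruitment of the SRC2-3 coactivator peptide to VDR; plates are read after 2 h at room temperature.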
# PLK1 PBD block – qHTS for Inhibitors of PLK1-PDB (polo-like kinase 1 - polo-box domain): Primary Screen; Serine/threonine-protein kinase PLK1 (Homo sapiens), P53350; Potency, µM, without a hit: max response, negative = inhibition, hits mostly inhibitors; 360,000 tested, 2.8% active; Plk1 PBD binding of FITC phosphopeptide, fluorescence polarization; AID 720504, 2013; also: series mostly up to about 57 µM; % is scaled to controls: 0 for no effect and ±100 for the full control effect; nearly all actives have a fitted effect of over 65% in size
# BAZ2B block – qHTS Assay for Inhibitors of BAZ2B; AlphaScreen BAZ2B-H3K14Ac peptide displacement; Bromodomain adjacent to zinc finger domain protein 2B (Homo sapiens), Q9UIF8; 360,000 tested, 4.4% active; Potency, µM (titrated, usually from 114 µM), without a hit: top-dose activity change, negative = inhibition, actives largely listed as inhibitors; AID 504333, 2011; also: % is scaled to controls: 0 for no effect and ±100 for the full control effect; nearly all actives have a fitted effect of over 60% in size
#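 Protein-peptide AlphaScreen: BAZ2B 50 nM, b-H3K14Ac 50 nM, 1x PBS pH 7.4 + 0.01% Tween-20. Preincubation 30 min RT; cpd 30 min RT (top 110 uM); beads 20 min RT, light-protected.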
# JMJD2A Tudor – qHTS Assay for Inhibitors of JMJD2A-Tudor Domain; 390,000 tested, 4.4% active; AlphaScreen JMJD2A-Tudor / H3K4me3 peptide binding; AID 504339, 2011; Potency, µM (top dose mostly 114 µM), for inactives: at the highest dose activity change, negative = inhibition, usual class: inhibitors; Lysine-specific demethylase 4A (Homo sapiens), O75164; also: % is scaled to controls: 0 for no effect and ±100 for the full control effect; nearly all actives have a fitted effect of over 50% in size
# Numbers without * were called inactive; ? = inconclusive; . = no result shown; [ ] = remark or other dose. Calls follow the shape of the dose curve; as a rule, active = well fitted curve in the direction sought with a large enough effect; inconclusive = small, poorly fitted or top-dose-only effect, or another doubt; inactive = no such curve, though single readings can be large; an effect the other way counts as inactive or inconclusive. Potency is read from the fitted curve at half-maximal effect.
SMILES,L3MBTL1 block,HP1b chromo inh,VDR inh,PLK1 PBD block,BAZ2B block,JMJD2A Tudor
CCOC(=O)c1c[nH]c(=S)n1C,1%,-15%,-12%,-8%,-22%,32µM*
COC(=O)C1=C(C)N(CCc2ccc(OC)c(OC)c2)C(=O)C1,.,28%,-2%,-8%,-4%,-21%
COc1cc(-c2[nH]ncc2CN2CCSCC2)cc(OC)c1OC,-6%,-2%,-17%,-14%,-3%,-7%
C=CCn1c(COC)nnc1SCC(=O)c1ccc(F)cc1,-4%[11.4 µM],-41%,?,-16%,26%,40µM*
O=C(CCl)N1N=C(c2cccs2)CC1c1ccco1 (stereo not drawn),-8%,4%,-8%,-18%,-16%,-25%
COc1cccc(-c2cc(C(F)(F)F)nc(NCCc3ccc(OC)c(OC)c3)n2)c1,.,72%,1%,.,44%,14%
O=S(=O)(Nc1nc2ccccc2nc1NCc1ccco1)c1ccc(Cl)cc1,-3%,9%,-1%,?,-23%,-15%
CCNc1ncc2nc(-c3cccc(C#N)c3)c(=O)n(CCC#N)c2n1,.,.,5%,.,.,.
COc1cc(O)c2c(c1)O[C@H](c1ccccc1)CC2=O,.,.,-14%,.,.,.
O=C(Nc1ccc(-n2cnnn2)cc1)c1cn2ccccc2n1,-1%,31%,17%,-19%,-7%,-8%
COc1ccc(-c2cn3cc(C)ccc3n2)cc1F,2%,-16%,?,9.5µM*,?,20µM*
CCCc1nc2ccccc2[nH]1,.,13%,-6%,-2%,9%,-17%
Cc1ccc(C)c2c1CCCC2=O,.,.,.,-7%,.,.
O=C(C1CCCO1)N1CCN(C(=S)Nc2ccc(Br)cc2)CC1 (stereo not drawn),.,25%,-16%,-7%,1%,-12%
CCC(Oc1ccc(C)cc1)C(=O)Nc1ccccc1C(=O)N1CCOCC1 (stereo not drawn),.,50%,-4%,-8%,1%,-3%
N#CC1=C2SCN(Cc3ccccc3)CN2C(=O)CC1c1cccs1 (stereo not drawn),-16%,-21%,?,24µM*,-14%,-28%
CCC(C)NC(=O)C(=O)Nc1c2c(nn1-c1ccccc1)CS(=O)(=O)C2 (stereo not drawn),.,-14%,5%,.,?,45µM*
CN1CCN(CCC(=O)N/N=C/c2cc3c(cc2[N+](=O)[O-])OCO3)CC1,.,-1%,17%,3%,-30%,4µM*
O=C(O)Cn1c(=O)c2c3c(sc2n(Cc2ccccc2)c1=O)CCCC3,.,59%,-26%,-17%,89µM*,0%
Cc1ccc(NC(=O)CN(C)CC(=O)Nc2ccc(F)c(Cl)c2)cc1,?,?,-10%,0%,50µM*,14µM*
Cc1ccc(Cn2c(C(=O)Nc3ccc(Cl)cc3)cc3sccc32)cc1,.,95%,11%,.,4%,-16%
CCOc1cc([N+](=O)[O-])cc(/C=N/NC(=O)c2c(-c3ccccc3)noc2C)c1O,.,20%,0%,-1%,22µM*,79µM*
CC[C@]12c3[nH]c4ccccc4c3CCN1C(=O)C(CC(=O)NCc1ccco1)C[C@@H]2C(=O)N1CCN(C(=O)c2ccco2)CC1 (stereo partly drawn),0%,7%,-5%,-20%,.,-24%
Cc1cccc(CCN=c2c([N+](=O)[O-])nn(-c3ccccc3)n2O)c1,.,?,-9%,-2%,.,50µM*
O=S(=O)(c1ccc(SCc2ccc(Cl)cc2)nc1)N1CCCC1,43%,123%,-1%,-13%,50%,69%
O=C(NCc1n[nH]c(=S)n1-c1ccccc1)c1cccs1,-1%,7%,7%,-16%,-19%,16µM*
Cc1nn(C)c(C)c1S(=O)(=O)N1CCC(C(=O)NC2CCCc3ccccc32)CC1 (stereo not drawn),.,19%,-15%,27µM*,-4%,-31%
